Compounds with a hit are over-represented: about 21% of the library has one in this group of screens.
Pf growth 96h = P. falciparum growth inhibition at 96 hours. P. falciparum luciferase reporter growth, 96 h. Potency, µM (series often up to 28.7 µM), for the others: at the highest dose activity change, negative = inhibition, usual class: inhibitors. 320,000 compounds, 6.9% hits; also: potency is read from the fitted curve at half-maximal effect; % is scaled to controls: 0 for no effect and ±100 for the full control effect
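Cell-based qHTS: luciferase-tagged P. falciparum in erythrocytes (2% hematocrit, 0.05% parasitemia final) incubated with compounds for 96 hours, 37 C, 5% CO2; luciferase detection reagent then added and luminescence measured.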
CHX counter = counter-screen for Shiga toxin inhibitors: cycloheximide protein synthesis inhibition; cell reporter, cycloheximide protein synthesis inhibition counterscreen; AID 2314; max response, %; 300,000 compounds, 12% hits; in the data active = max response mostly above about 13%, no sharp cut-off; inactive = mostly below about 14%; also: read at 38.3 µM for the half of the compounds with a filed dose; 0% is about no effect
Shiga toxin inh = inhibitors of Shiga toxin in Vero cells; Vero cells, Shiga toxin protein synthesis inhibition reporter; inhibition, % at 38.7 µM; 290,000 compounds, 9.2% hits; AID 2315; in the data active = inhibition mostly above about 28%, no sharp cut-off; inactive = mostly below about 43%; also: 0% is about no effect
NS1 inh = blocks influenza NS1 protein function; Potency, µM (top dose mostly 46.1 µM), for inactives: at the highest dose activity, positive = more growth; 270,000 compounds, 0.4% hits; calls by dose curve; also: potency is read from the fitted curve at half-maximal effect; actives are rising curves; nearly all actives have a fitted effect of over 50% in size
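Compounds were scored for reversing the slow growth caused by influenza A NS1 in S. cerevisiae, measured by optical density at 600 nm. Assay medium contained 2% galactose at pH 6.0; NS1-free yeast of the same strain were the positive control.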
FBPA Giardia inh = inhibitors of Giardia lamblia fructose-1,6-bisphosphate aldolase; purified Giardia FBPA; Potency, µM (titrated, usually from 59.6 µM), for inactives: at the highest dose activity, negative = inhibition, actives largely listed as inhibitors; A8B2U2; AID 2451; 290,000 compounds, 0.71% hits; also: potency is read from the fitted curve at half-maximal effect; % is scaled to controls: 0 for no effect and ±100 for the full control effect; nearly all actives have a fitted effect of over 55% in size
Target sequence (A8B2U2 whole entry, looked up): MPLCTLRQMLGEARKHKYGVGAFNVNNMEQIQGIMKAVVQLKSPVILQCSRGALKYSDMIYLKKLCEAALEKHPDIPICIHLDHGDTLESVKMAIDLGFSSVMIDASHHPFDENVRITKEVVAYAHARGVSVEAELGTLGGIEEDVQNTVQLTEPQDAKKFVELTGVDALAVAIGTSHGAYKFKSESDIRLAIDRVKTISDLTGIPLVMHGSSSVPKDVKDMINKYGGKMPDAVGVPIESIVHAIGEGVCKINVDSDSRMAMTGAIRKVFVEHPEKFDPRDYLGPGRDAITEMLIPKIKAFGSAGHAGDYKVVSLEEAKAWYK
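Giardia FBPA (40 nM reagent) was preincubated 10 min at RT with compound (up to 57.5 uM final), then substrate plus GAPDH/TPI/NAD/arsenate coupling system with diaphorase/resazurin was added; resorufin fluorescence (525/598 nm) was read after 20 min.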
Pf growth 48h = inhibits P. falciparum growth in the first generation, 48 h; P. falciparum luciferase growth in erythrocytes, 48 h; Potency, µM (top dose mostly 28.7 µM), for the others: top-dose activity change, negative = inhibition, hits mostly inhibitors; 310,000 compounds, 5.9% hits; also: potency is read from the fitted curve at half-maximal effect; % is scaled to controls: 0 for no effect and ±100 for the full control effect
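Read-out is firefly luciferase luminescence from an integrated reporter in P. falciparum, so falling signal marks reduced parasite growth. Infected erythrocytes were at 2% hematocrit and 0.1% parasitemia (final) in Albumax-supplemented RPMI 1640.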
* = called active by the depositor; i = inactive; ? = inconclusive; . = no result given; ! = not confirmed by another sample; [ ] = remark or other dose. Unless noted, calls follow the shape of the dose curve; as a rule, active = well fitted curve in the direction sought with a large enough effect; inconclusive = small, poorly fitted or top-dose-only effect, or another doubt; inactive = no such curve, though single readings can be large; an effect the other way counts as inactive or inconclusive.

SMILES | Pf growth 96h | CHX counter | Shiga toxin inh | NS1 inh | FBPA Giardia inh | Pf growth 48h
Nc1nc2c(F)c(F)c(F)cc2s1 | -0.2% | 8.0 | -4.1 | . | -5.2% | 18.5%
CSc1ccccc1OCc1cc(C(=O)NCCc2ccco2)no1 | 6.2% | 35.4* | 58.6* | -5.7% | . | 47.6%
Fc1ccc([C@H]2CCNCC2COc2ccc3c(c2)OCO3)cc1 (stereo not given in full) | . | . | . | . | 4.4% | .
CCOC(=O)[C@H]1[C@H]2COc3ccc(Br)cc3[C@@H]2N2C(=O)c3cc(F)c(F)cc3NC(=O)[C@@]12C | ? | . | . | . | . | 16.5µM*
COc1ccc(C2c3[nH]c4ccccc4c3C[C@H]3C(=O)N(C4CCN(Cc5ccccc5)CC4)CC(=O)N23)c(OC)c1 (stereo not given in full) | 1.04µM* | -1.9 | -7.3 | 8.7% | 0.9% | 0.828µM*
N#C/C(=C\c1ccc(N2CCOCC2)cc1)c1ccccc1 | 368.2% | 50.7* | 19.0* | 7.2% | -23.7% | 293.8%
CC(C)c1ccc(NS(=O)(=O)c2ccc(N3C(=O)CCC3=O)cc2)cc1 | -11.5% | -2.2 | 15.0 | 2.4% | 11.1% | 31.8%
Cc1cc(/C=C2\C(=O)NC(=O)N(c3ccc(Cl)cc3)C2=O)c(C)n1-c1cccc(C(=O)O)c1 | ? | -4.1 | -7.9 | 4.8% | -16.4% | -7.3%
O=C(CSC1=NCCS1)Nc1cccc2ccccc12 | 36.9% | -0.5 | -6.5 | ? | -4.7% | .
CCN(CC)S(=O)(=O)c1ccc(-c2cn3cc(Cl)ccc3n2)cc1 | 35.7% | 18.8 | 20.0 | -7.5% | -4.3% | -13.3%
COc1ccc(CNCC(O)(c2ccccc2)c2ccc(F)cc2)cc1 (stereo not given) | ? | 6.1 | 24.1 | -2.1% | 1.9% | 5.22µM*
COc1ccc(OC)c(NC(=O)c2ccc(Cl)cc2)c1 | -13.7% | 9.9 | 22.7 | -9.9% | -7.0% | -7.0%
O=C1C2=C(S[C@@H]3O[C@H](CO)[C@@H](O)[C@H](O)[C@H]3O2)C(=O)c2ccccc21 | . | . | . | . | -19.0% | .
O=C1CCC(/C=C/c2ccccc2)=NN1Cc1ccccc1 | -10.8% | 12.4 | 17.4 | . | -2.3% | 2.7%
Cc1ccccc1-n1c(SCC(=O)N/N=C/C=C/c2ccccc2[N+](=O)[O-])nc2ccccc2c1=O | ? | -2.8 | -8.5 | ? | 0.7% | ?
NNC(=O)c1sc(-c2ccc(Cl)cc2)cc1N | 25.8% | 44.5* | 65.9* | . | -0.2% | -17.2%
CCOC(=O)C1CCN(S(=O)(=O)c2c[nH]c(=O)[nH]c2=O)CC1 | 26.0% | . | . | . | . | 21.2%
COC(=O)N1C/C=C\C(c2ccc(OC)cc2)N(Cc2ccc(F)cc2)C(=O)C1 (stereo not given) | ? | 0.4 | -10.7 | 3.6% | -0.6% | ?
COc1ccc(CN(C)CC(=O)Nc2cccc(S(N)(=O)=O)c2)c(OC)c1OC | -2.1% | -1.7 | -5.0 | -2.2% | ? | -6.8%
Cc1ccc(-n2cc(C(=O)c3ccccc3O)cn2)cc1 | i | 52.6* | 61.3* | -4.1% | 2.2% | -66.9%
COC(=O)Cn1c(C(=O)N2CCCC2)cc2c1C[C@H]1CN(C(=O)c3ccccc3)[C@@](Cc3ccccc3)(C(=O)OC)[C@@H]21 | . | . | . | . | 5.5% | .
NS(=O)(=O)c1ccc(CCNC(=O)C(=O)NCC2OCCN2S(=O)(=O)c2ccc(Cl)cc2)cc1 (stereo not given) | ? | -1.2 | -4.4 | -10.3% | 13.3% | ?
O=[N+]([O-])c1cc(Cl)ccc1NCCc1ccccn1 | 37.4% | 17.9* | 56.7* | -42.1% | 5.5% | 28.4%
O=C(CCCc1nc2ccccc2s1)Nc1ccccc1 | -31.6% | 23.7 | 23.9 | . | -2.3% | -10.9%
CO[C@H]1COC(=O)C/C=C\[C@H](C)[C@H](OC)COC(=O)[C@@H](C)COC(=O)C/C=C\[C@@H]1C | . | . | . | . | -6.3%[12.9 µM] | .
SMILES | Pf growth 96h | CHX counter | Shiga toxin inh | NS1 inh | FBPA Giardia inh | Pf growth 48h
Cc1ccc2cc(CN(Cc3nnnn3C3CCCC3)C3CCCCC3)c(=O)[nH]c2c1C | ? | 36.0* | 69.7* | -12.6% | 15.8% | 15.8%
Cc1c(NC(=O)COC(=O)c2ccc(S(=O)(=O)N3CCOCC3)cc2)c(=O)n(-c2ccccc2)n1C | 145.7% | 8.8 | -12.1 | . | 1.7% | 19.1%
CC(=O)Nc1ccc(S(=O)(=O)c2ccc(N)cc2)cc1 | -2.5% | 17.7*! | 24.0*! | -0.3% | 11.1% | -3.4%
Fc1ccccc1-c1ccc(/C=N/Nc2nc3ccccc3[nH]2)o1 | 0.928µM* | 50.1* | 49.3* | -15.6% | 5.1% | ?
O=C(NCC(=O)N1CCCCC1)c1ccc(Cl)cc1Cl | 203.3% | 49.3* | 58.3* | 7.3% | -0.8% | .
CC(=O)NNc1nc2ccccc2s1 | ? | 1.4 | 9.7 | 6.5% | -0.5% | 31.4%
CN1C(=O)c2ccc(NC(=O)c3ccc(Cl)cc3Cl)cc2C1=O | ? | 22.0* | 14.1 | -17.2% | . | 30.3%
COc1cc(/C=C(\C#N)C(=O)Nc2ccccn2)ccc1O | 7.5% | 19.1* | 51.6* | 0.3% | ? | 13.4%
COC(=O)c1c(-c2cccnc2)csc1NC(=O)c1cc(C)on1 | . | 62.9* | 83.3* | -12.1% | -22.6% | -52.2%
O=C(Nc1ccc(-c2csc(Nc3ccc(Cl)cc3)n2)cc1)c1cc([N+](=O)[O-])cc(C(F)(F)F)c1 | ? | -4.7 | 3.5 | 6.2% | -13.3% | ?
Cc1ccccc1NC(=O)CCS(=O)(=O)c1cccc2nonc12 | -4.4% | -3.8 | -6.8 | 4.4% | -11.9% | -13.2%
NC(N)=NCCCC(NC(=O)c1ccccc1)C(=O)Nc1ccc2ccccc2c1 (stereo not given) | 10.4µM* | . | . | . | . | ?
COc1ccc(-c2sc3ccc(N4CCOCC4)cc3c2-c2ccc(OC)c(F)c2)cc1 | 6.57µM* | 1.7 | -4.6 | 8.2% | -9.4% | 14.7µM*
O=C(O)CN1C(=O)/C(=C\c2cc(Br)ccc2OCc2ccccc2F)SC1=S | ? | 5.5 | 0.5 | 6.3% | 1.1% | 1.4%
O=C(N/N=C/c1c(Cl)cccc1Cl)c1ccc(F)cc1 | -1.8% | 3.4 | 21.5 | -2.6% | -0.1% | -11.6%
CCn1cc(C(=O)N[C@H](C(=O)NCCCn2ccnc2)C(C)C)c(=O)c2cc3c(cc21)OCO3 | 7.9% | -1.7 | -3.9 | -11.9% | -24.5% | -14.8%
C=CCn1c(=O)c2c(nc3n2CCN3c2cccc(Cl)c2C)n(C)c1=O | ? | -4.8 | -12.2 | -31.3% | -5.7% | ?
CCn1c(=O)c(C(=O)NCc2ccc(OC)cc2)c(O)c2ccccc21 | 20.8% | -1.9 | -9.4 | 2.0% | -19.5% | -8.7%
COc1ccc(/C=N\NC(=O)c2ccccc2)cc1COc1ccccc1 | 11.7µM* | 25.1* | 44.8* | -4.9% | 0.4% | ?
CSc1ccc(NC(=O)NCCN2CCc3ccccc3C2)cc1 | 31.2% | 16.2* | 12.4 | 7.5% | ? | 7.2%
Cc1c(C(=O)N(Cc2ccc(N(C)C)cc2)CC2CCCO2)oc2ccccc12 (stereo not given) | 4.15µM* | -0.7 | 14.3 | -40.8% | . | -21.1%
CCOC(=O)[C@H]1[C@H]2COc3ccc(Cl)cc3[C@@H]2N2C(=O)c3ccc(Cl)cc3NC(=O)[C@@]12C | 13.1µM* | . | . | . | . | 10.4µM*

Compound activity (PubChem BioAssay)
